The values below come from the supplement of paper PMC11172423.

The test system of the first assay is Madurella mycetomatis MM55. The experiment in a line: growth relative to untreated control; higher = less inhibition, active = 20 or less. The conditions noted are these: 25 µM. As to the method:
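Hyphal fragments of M. mycetomatis MM55 or F. senegalensis CBS197.79 in RPMI 1640/MOPS were exposed to each MMV COVID Box or Global Health Priority Box compound at 100 or 25 µM for 7 days at 37 °C. Viability was read with MTS (490 nm, M. mycetomatis) or resazurin (600 nm, F. senegalensis), background-corrected with a medium-only control and expressed as % growth relative to the untreated growth control. Inhibition of more than 80% was taken as growth inhibition.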
With `CN1C2CCC1CC(C#N)C2` (stereo not given), the growth was 85.6% (inactive).

Consider `Clc1ccc(C(OCCN2CCCCC2)c2ccccc2)cc1` (stereo not given), for which the growth is 120% (inactive).

Turning to `CN(C)[C@@H]1C(=O)C(C(N)=O)=C(O)[C@@]2(O)C(O)=C3C(=O)c4c(O)cccc4[C@@](C)(O)[C@H]3C[C@@H]12`, the growth was 102% (inactive).

Take `CC1(C)C(C=C(Cl)Cl)C1C(=O)OC(C#N)c1ccc(F)c(Oc2ccccc2)c1` (stereo not given): the growth is 115% (inactive).

On to `CC(COc1ccc(Oc2ccccc2)cc1)Oc1ccccn1` (stereo not given), for which the growth was 50.7% (inactive).

As for `CC[C@H]1CN2CCc3cc(OC)c(OC)cc3[C@@H]2C[C@@H]1C[C@H]1NCCc2cc(OC)c(OC)cc21`, the growth is 84.8% (inactive).

Regarding `CN1CCN(C(=O)O[C@H]2c3nccnc3C(=O)N2c2ccc(Cl)cn2)CC1`, the growth is 72.7% (inactive).

With `CCc1nn(C)c(C(=O)NCc2ccc(Oc3ccc(C)cc3)cc2)c1Cl`, the growth was 66.4% (inactive).

Consider `CC1(C)CNC(=NN=C(C=Cc2ccc(C(F)(F)F)cc2)C=Cc2ccc(C(F)(F)F)cc2)NC1`, for which the growth was 104% (inactive).

As to `N#Cc1nn(-c2c(Cl)cc(C(F)(F)F)cc2Cl)c(N)c1S(=O)C(F)(F)F` (stereo not given), the growth is 120% (inactive).

With `Cc1nc(N(C)C)nc(OC(=O)N(C)C)c1C`, the growth is 109% (inactive).

On to `C[C@@H]1O[C@@H](O[C@@H]2C=C3CC[C@@H]4[C@H](CC[C@]5(C)[C@@H](c6ccc(=O)oc6)CC[C@]45O)[C@@]3(C)CC2)[C@H](O)[C@H](O)[C@H]1O`, for which the growth was 93.2% (inactive).

As to `C[C@@H]1C[C@@H]([C@H](O)CC2CC(=O)NC(=O)C2)C(=O)[C@@H](C)C1`, the growth was 31.4% (inactive).

As to `CCC(CC)c1cccc(OC(=O)NC)c1.CCCC(C)c1cccc(OC(=O)NC)c1`, the growth is 96.3% (inactive).

`O=C(NC(=O)c1c(F)cccc1F)Nc1ccc(Cl)c(Oc2ncc(C(F)(F)F)cc2Cl)c1`: the growth was 46.7% (inactive).

As for `O=C1C=C(N(Cc2ccc(Cl)nc2)CC(F)F)CO1`, the growth is 92.5% (inactive).

Consider `CC[C@H](C)[C@H]1O[C@]2(C=C[C@@H]1C)C[C@@H]1C[C@@H](C/C=C(\C)[C@@H](O[C@H]3C[C@H](OC)[C@@H](O[C@H]4C[C@H](OC)[C@@H](O)[C@H](C)O4)[C@H](C)O3)[C@@H](C)/C=C/C=C3\CO[C@@H]4[C@H](O)C(C)=C[C@@H](C(=O)O1)[C@]34O)O2.CO[C@H]1C[C@H](O[C@H]2[C@H](C)O[C@@H](O[C@@H]3/C(C)=C/C[C@@H]4C[C@@H](C[C@]5(C=C[C@H](C)[C@@H](C(C)C)O5)O4)OC(=O)[C@@H]4C=C(C)[C@@H](O)[C@H]5OC/C(=C\C=C\[C@@H]3C)[C@]54O)C[C@@H]2OC)O[C@@H](C)[C@@H]1O`, for which the growth was 75.2% (inactive).

With `C=C(C)[C@H]1Cc2c(ccc3c2O[C@@H]2COc4cc(OC)c(OC)cc4[C@@H]2C3=O)O1`, the growth was 7.57% (active).

With `CCOC(=O)CC(SP(=S)(OC)OC)C(=O)OCC` (stereo not given), the growth is 128% (inactive).

With `CN1C(=O)C(C(=O)Nc2ccc(Cl)c(Cl)c2)C(=O)N(C)C1=O`, the growth is 56% (inactive).

Still in this assay, the particulars now being: 100 µM.
Take `CN1C2CCC1CC(C#N)C2` (stereo not given): the growth is 117% (inactive).

In the case of `Clc1ccc(C(OCCN2CCCCC2)c2ccccc2)cc1` (stereo not given), the growth was 4.6% (active).

For the compound `CN(C)[C@@H]1C(=O)C(C(N)=O)=C(O)[C@@]2(O)C(O)=C3C(=O)c4c(O)cccc4[C@@](C)(O)[C@H]3C[C@@H]12`, the growth was 82.5% (inactive).

In the case of `CC1(C)C(C=C(Cl)Cl)C1C(=O)OC(C#N)c1ccc(F)c(Oc2ccccc2)c1` (stereo not given), the growth is 146% (inactive).

`CC(COc1ccc(Oc2ccccc2)cc1)Oc1ccccn1` (stereo not given): the growth was 46.3% (inactive).

For `CC[C@H]1CN2CCc3cc(OC)c(OC)cc3[C@@H]2C[C@@H]1C[C@H]1NCCc2cc(OC)c(OC)cc21`, the growth is 43.6% (inactive).

Consider `CN1CCN(C(=O)O[C@H]2c3nccnc3C(=O)N2c2ccc(Cl)cn2)CC1`, for which the growth is 88.8% (inactive).

As for `CCc1nn(C)c(C(=O)NCc2ccc(Oc3ccc(C)cc3)cc2)c1Cl`, the growth is 120% (inactive).

Consider `CC1(C)CNC(=NN=C(C=Cc2ccc(C(F)(F)F)cc2)C=Cc2ccc(C(F)(F)F)cc2)NC1`, for which the growth is 106% (inactive).

As for `N#Cc1nn(-c2c(Cl)cc(C(F)(F)F)cc2Cl)c(N)c1S(=O)C(F)(F)F` (stereo not given), the growth is 86.5% (inactive).

For the compound `Cc1nc(N(C)C)nc(OC(=O)N(C)C)c1C`, the growth was 137% (inactive).

Consider `C[C@@H]1O[C@@H](O[C@@H]2C=C3CC[C@@H]4[C@H](CC[C@]5(C)[C@@H](c6ccc(=O)oc6)CC[C@]45O)[C@@]3(C)CC2)[C@H](O)[C@H](O)[C@H]1O`, for which the growth is 82.8% (inactive).

With `C[C@@H]1C[C@@H]([C@H](O)CC2CC(=O)NC(=O)C2)C(=O)[C@@H](C)C1`, the growth was 3.56% (active).

Regarding `CCC(CC)c1cccc(OC(=O)NC)c1.CCCC(C)c1cccc(OC(=O)NC)c1`, the growth is 147% (inactive).

On to `O=C(NC(=O)c1c(F)cccc1F)Nc1ccc(Cl)c(Oc2ncc(C(F)(F)F)cc2Cl)c1`, for which the growth is 149% (inactive).

Regarding `O=C1C=C(N(Cc2ccc(Cl)nc2)CC(F)F)CO1`, the growth was 114% (inactive).

`CC[C@H](C)[C@H]1O[C@]2(C=C[C@@H]1C)C[C@@H]1C[C@@H](C/C=C(\C)[C@@H](O[C@H]3C[C@H](OC)[C@@H](O[C@H]4C[C@H](OC)[C@@H](O)[C@H](C)O4)[C@H](C)O3)[C@@H](C)/C=C/C=C3\CO[C@@H]4[C@H](O)C(C)=C[C@@H](C(=O)O1)[C@]34O)O2.CO[C@H]1C[C@H](O[C@H]2[C@H](C)O[C@@H](O[C@@H]3/C(C)=C/C[C@@H]4C[C@@H](C[C@]5(C=C[C@H](C)[C@@H](C(C)C)O5)O4)OC(=O)[C@@H]4C=C(C)[C@@H](O)[C@H]5OC/C(=C\C=C\[C@@H]3C)[C@]54O)C[C@@H]2OC)O[C@@H](C)[C@@H]1O`: the growth is 55.6% (inactive).

Consider `C=C(C)[C@H]1Cc2c(ccc3c2O[C@@H]2COc4cc(OC)c(OC)cc4[C@@H]2C3=O)O1`, for which the growth was 9.11% (active).

Turning to `CCOC(=O)CC(SP(=S)(OC)OC)C(=O)OCC` (stereo not given), the growth is 131% (inactive).

Take `CN1C(=O)C(C(=O)Nc2ccc(Cl)c(Cl)c2)C(=O)N(C)C1=O`: the growth was 10.4% (active).
